Data taken from PubChem BioAssay (EPA / NIEHS).
Active and inactive are the calls of the source. The calls were made as follows: active = hit-call score of the fitted dose curve at least 0.9, where 1 is the maximum; inactive = score below 0.9.

Test: ATG_RORE_CIS: Attagene CIS-FACTORIAL HepG2 Assay for human RAR-related Orphan Receptor Element (RORE) (AID 2282959)
Conditions: HepG2 Attagene cis-factorial RORE reporter, mRNA; actives raise or lower the signal
Procedure, shortened: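 HepG2 cells carrying transiently transfected cis-regulated reporter units; RORE-driven reporter mRNA quantified 24 h post-dosing by RT-PCR, 6-FAM primer extension, HpaI digestion and capillary electrophoresis. Bidirectional fit versus DMSO.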

| Structure (SMILES) | outcome | AC50 |
| --- | --- | --- |
| COC(=O)NS(=O)(=O)c1ccc(N)cc1 | inactive | – |
| CC(C)(C)C(=O)C(Oc1ccc(Cl)cc1)n1cncn1 (configuration not stated) | inactive | – |
| Cc1c(COC(=O)[C@@H]2[C@H](/C=C(\Cl)C(F)(F)F)C2(C)C)cccc1-c1ccccc1 | inactive | – |
| CCOC(=O)C(C)OC(=O)c1cc(Oc2ccc(C(F)(F)F)cc2Cl)ccc1[N+](=O)[O-] (configuration not stated) | – | 50 µM (active) |
| CCN(CC)c1nc(C)cc(OP(=S)(OC)OC)n1 | – | 20 µM (active) |
| COCC(=O)N(c1c(C)cccc1C)C(C)C(=O)OC (configuration not stated) | inactive | – |
| CCCCC(C#N)(Cn1cncn1)c1ccc(Cl)cc1 (configuration not stated) | inactive | – |
| Nc1cnn(-c2ccccc2)c(=O)c1Cl | inactive | – |
| CC(C)C1(C)N=C(c2ncccc2C(=O)O)NC1=O (configuration not stated) | inactive | – |
| N#Cc1c(Cl)cccc1Cl | inactive | – |
| CCNC(=O)NC(=O)C(C#N)=NOC | inactive | – |
| Cc1cc(C)nc(Nc2ccccc2)n1 | inactive | – |
| CC(C)=CC1C(C(=O)OCc2coc(Cc3ccccc3)c2)C1(C)C (configuration not stated) | inactive | – |
| COCc1cnc(C2=NC(C)(C(C)C)C(=O)N2)c(C(=O)O)c1 (configuration not stated) | inactive | – |
| CCOc1nc(F)cc2nc(S(=O)(=O)Nc3c(Cl)cccc3Cl)nn12 | inactive | – |
| CCN(CC)C(=O)C(C)Oc1cccc2ccccc12 (configuration not stated) | – | 28 µM (active) |
| CS(=O)(=O)c1cc(C(F)(F)F)ccc1C(=O)c1cnoc1C1CC1 | inactive | – |
| CNC(=O)N(C)c1nnc(C(C)(C)C)s1 | inactive | – |

| Structure (SMILES) | outcome | AC50 |
| --- | --- | --- |
| COC(=O)NC(=S)Nc1ccccc1NC(=S)NC(=O)OC | inactive | – |
| CCOP(=O)(OCC)Oc1nc(Cl)c(Cl)cc1Cl | inactive | – |
| CC(C)N1C(=O)N(c2ccccc2)CSC1=NC(C)(C)C | inactive | – |
| COP(=S)(OC)SCn1nnc2ccccc2c1=O | – | 31 µM (active) |
| O=C(Nc1ccccc1-c1ccc(Cl)cc1)c1cccnc1Cl | inactive | – |
| O=P(O)(O)CCCl | inactive | – |
| C=CCOC(=O)C(C)(C)OC(=O)c1cc(-n2c(=O)cc(C(F)(F)F)n(C)c2=O)ccc1Cl | inactive | – |
| O=c1n(Cl)c(=O)n(Cl)c(=O)n1Cl | inactive | – |
| Clc1nc(Cl)nc(Nc2ccccc2Cl)n1 | inactive | – |
| CC1(C)CON(Cc2ccccc2Cl)C1=O | – | 13.4 µM (active) |
| COC(=O)c1c(C(F)F)nc(C(F)(F)F)c(C2=NCCS2)c1CC(C)C | – | 26.8 µM (active) |
| CO/N=C(/C1=NOCCO1)c1ccccc1Oc1ncnc(Oc2ccccc2Cl)c1F | inactive | – |
| CCOc1cc(C(C)(C)C)ccc1C1COC(c2c(F)cccc2F)=N1 (configuration not stated) | inactive | – |
| CCSC(=O)N1CCCCCC1 | inactive | – |
| COc1cc(OC)nc(NC(=O)NS(=O)(=O)c2ncccc2OCC(F)(F)F)n1 | inactive | – |
| CSC(=O)c1c(C(F)F)nc(C(F)(F)F)c(C(=O)SC)c1CC(C)C | inactive | – |
| CC(C)Oc1cccc(NC(=O)c2ccccc2C(F)(F)F)c1 | – | 33.6 µM (active) |
| CN=C=S | inactive | – |

Test: ATG_Sox_CIS: Attagene CIS-FACTORIAL HepG2 Assay for human SRY-box transcription factor (SOX) (AID 2282960)
Conditions: HepG2 Attagene cis-factorial SOX reporter, mRNA; actives raise or lower the signal
Procedure, shortened: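 HepG2 cells transiently transfected with multiple cis-regulated reporter units, then dosed for 24 h. Reporter mRNA quantified by RT-PCR, fluorescent labelling, HpaI digestion and capillary electrophoresis; bidirectional fit versus DMSO.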

| Structure (SMILES) | outcome |
| --- | --- |
| COC(=O)NS(=O)(=O)c1ccc(N)cc1 | inactive |
| CC(C)(C)C(=O)C(Oc1ccc(Cl)cc1)n1cncn1 (configuration not stated) | inactive |
| Cc1c(COC(=O)[C@@H]2[C@H](/C=C(\Cl)C(F)(F)F)C2(C)C)cccc1-c1ccccc1 | inactive |
| CCOC(=O)C(C)OC(=O)c1cc(Oc2ccc(C(F)(F)F)cc2Cl)ccc1[N+](=O)[O-] (configuration not stated) | inactive |
| CCN(CC)c1nc(C)cc(OP(=S)(OC)OC)n1 | inactive |
| COCC(=O)N(c1c(C)cccc1C)C(C)C(=O)OC (configuration not stated) | inactive |
| CCCCC(C#N)(Cn1cncn1)c1ccc(Cl)cc1 (configuration not stated) | inactive |
| Nc1cnn(-c2ccccc2)c(=O)c1Cl | inactive |
| CC(C)C1(C)N=C(c2ncccc2C(=O)O)NC1=O (configuration not stated) | inactive |
| N#Cc1c(Cl)cccc1Cl | inactive |
| CCNC(=O)NC(=O)C(C#N)=NOC | inactive |
| Cc1cc(C)nc(Nc2ccccc2)n1 | inactive |
| CC(C)=CC1C(C(=O)OCc2coc(Cc3ccccc3)c2)C1(C)C (configuration not stated) | inactive |
| COCc1cnc(C2=NC(C)(C(C)C)C(=O)N2)c(C(=O)O)c1 (configuration not stated) | inactive |
| CCOc1nc(F)cc2nc(S(=O)(=O)Nc3c(Cl)cccc3Cl)nn12 | inactive |
| CCN(CC)C(=O)C(C)Oc1cccc2ccccc12 (configuration not stated) | inactive |
| CS(=O)(=O)c1cc(C(F)(F)F)ccc1C(=O)c1cnoc1C1CC1 | inactive |
| CNC(=O)N(C)c1nnc(C(C)(C)C)s1 | inactive |

| Structure (SMILES) | outcome |
| --- | --- |
| COC(=O)NC(=S)Nc1ccccc1NC(=S)NC(=O)OC | inactive |
| CCOP(=O)(OCC)Oc1nc(Cl)c(Cl)cc1Cl | inactive |
| CC(C)N1C(=O)N(c2ccccc2)CSC1=NC(C)(C)C | inactive |
| COP(=S)(OC)SCn1nnc2ccccc2c1=O | inactive |
| O=C(Nc1ccccc1-c1ccc(Cl)cc1)c1cccnc1Cl | inactive |
| O=P(O)(O)CCCl | inactive |
| C=CCOC(=O)C(C)(C)OC(=O)c1cc(-n2c(=O)cc(C(F)(F)F)n(C)c2=O)ccc1Cl | inactive |
| O=c1n(Cl)c(=O)n(Cl)c(=O)n1Cl | inactive |
| Clc1nc(Cl)nc(Nc2ccccc2Cl)n1 | inactive |
| CC1(C)CON(Cc2ccccc2Cl)C1=O | inactive |
| COC(=O)c1c(C(F)F)nc(C(F)(F)F)c(C2=NCCS2)c1CC(C)C | inactive |
| CO/N=C(/C1=NOCCO1)c1ccccc1Oc1ncnc(Oc2ccccc2Cl)c1F | inactive |
| CCOc1cc(C(C)(C)C)ccc1C1COC(c2c(F)cccc2F)=N1 (configuration not stated) | inactive |
| CCSC(=O)N1CCCCCC1 | inactive |
| COc1cc(OC)nc(NC(=O)NS(=O)(=O)c2ncccc2OCC(F)(F)F)n1 | inactive |
| CSC(=O)c1c(C(F)F)nc(C(F)(F)F)c(C(=O)SC)c1CC(C)C | inactive |
| CC(C)Oc1cccc(NC(=O)c2ccccc2C(F)(F)F)c1 | inactive |
| CN=C=S | inactive |
